The panel holds about 83,000 compounds, 20% with a hit somewhere; the sample as a whole holds those more often.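 A percent growth of 40 corresponds to 60% growth inhibition; 0 means no net growth; -100 means all cells died. Active threshold: below 10.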 Unmarked numbers belong to inactive results. Calls of active or inactive are those of the source.
tested on: 786-0 renal; experiment: NCI-60 one-dose screen, 48 h (100 = growth as untreated, 0 = no growth, -100 = all killed); details: 10 µM unless noted

SMILES | growth
CCOc1ccccc1/C=N\Nc1ccc(S(=O)(=O)c2ccc(N/N=C/c3ccccc3OCC)cc2)cc1 | 103%
Nc1ccc(Cl)c([N+](=O)[O-])c1 | 107%
Oc1ccc(N=Nc2nccs2)c(O)c1 | 36.8%
O=C(N[C@@H]1CCCc2ccccc21)[C@H](CCC(=O)N1CCN(C2CCCCC2)CC1)N1C(=O)[C@@H](N2C(=O)OC[C@@H]2c2ccccc2)[C@H]1/C=C/c1ccccc1 | 42.1%
Cc1ccc(NC(=S)/N=c2/n(-c3ccccc3)nc3n2CCN3C2=NCCN2)cc1 | 53.5%
CCCCC1COc2cccc3c2N1C=C/C3=C\C(=O)n1ccc2ccccc21 (stereo not drawn) | 90.1%
COc1cc(C)cc2oc3oc(=O)c(-c4nc5ccccc5s4)cc3c(=O)c12 | 105%
O=C(Nc1ccccc1)Nc1ccc(C(=O)/C=C/c2ccc(N3CCCC3)cc2)cc1 | 93.9%
COc1cc(C)cc2oc3oc(=N)c(C(=O)c4ccccc4)cc3c(=O)c12 | 106%
CC[C@]12C=CCN3CC[C@@]4(c5ccc(OC)cc5N(C)[C@H]4[C@@](O)(C(=O)OC)[C@@H]1OC(=O)CCC(=O)N[C@H](Cc1c[nH]c4ccccc14)C(=O)OC)[C@@H]32 | -47.1% [100 µM] (active)
CC(=O)OC[C@]12CC[C@@H]([C@@H](C)C(N)=O)[C@@H]1[C@H]1CC[C@@H]3[C@@]4(C)CC[C@H](OC(C)=O)C(C)(C)[C@@H]4CC[C@@]3(C)[C@]1(C)CC2 | -74% [100 µM] (active)
O=c1c2c3c(sc2n2cnnc2n1Cc1ccccc1)CCCC3 | 100%
COc1cc2c(c(OC)c1)C1c3cc(OC)ccc3NC(=O)N1CC2 (stereo not drawn) | 95.6%
O=c1cc(-c2ccccc2)oc2cc(OCc3cn(Cc4ccc(F)cc4)nn3)cc(O)c12 | 2.24% [100 µM] (active)
CCN(CC)c1ccc2cc(NC(=O)OCCNC(=O)CCNC(=O)[C@H](CC(C)C)NC(=O)C(C)(C)NC(=O)C(C)(C)NC(=O)[C@H](CC(C)C)NC(=O)CCNC(=O)C(C)(C)NC(=O)[C@H](CC(C)C)NC(=O)CCNC(=O)[C@@](C)(CC)NC(=O)[C@H](C)NC(=O)CCNC(=O)C(C)(C)NC(=O)[C@H](C)NC(=O)[C@@H]3CCCN3C(=O)[C@@](C)(CC)NC(=O)[C@H](Cc3ccccc3)NC(=O)C3CCCN3C(=O)C(C)(C)NC(=O)C3CCCN3C(=O)C(C)(C)NC(C)=O)c(=O)oc2c1 (stereo partly drawn) | -94.8% (active)
CCCCCCCCCCCCCC[n+]1cccc(C(N)=O)c1 | -40% (active)
CCOC(CNC(=O)c1cccc([N+](=O)[O-])c1)OCC | 101%
COc1ccc(/C=C/C=C\C(=O)c2ccc(-n3ccnc3)cc2)cc1 | -0.616% (active)
CCNc1cc2c(cc1Br)-c1ccccc1C2=O | 109%

SMILES | growth
C[n+]1c(-c2ccccc2)c2cc(N)ccc2c2ccccc21 | 55.3%
C/C=C/C1OC23CCCCC2C(C#N)(C(=N)O3)C1(C#N)C#N (stereo not drawn) | 105%
Fc1cc2[nH]ncc2c2c3c(c(-c4cn[nH]c4)nc12)CCCC3 | 12.1%
CCOC(=O)c1nn(C2CCCCO2)c2ccc(NC(=O)CN3CCCC3)cc12 (stereo not drawn) | 93.3%
Nc1nnc(CSc2nnc3n(Cc4ccccc4)c(=O)c4c5c(sc4n23)CCCC5)s1 | 93.3%
O=S(=O)(NCc1ccccc1)c1ncnc2nc[nH]c12 | 107%
c1cc2ccc1CNCCN1CCNCc3ccc(cc3)Oc3ccc(cc3)CNCCN(CCNCc3ccc(cc3)O2)CCNCc2ccc(cc2)Oc2ccc(cc2)CNCC1 | 66.2%
CS(=O)(=O)c1cccnn1 | 97.2%
N=C(N)c1ccc(-c2ccc(-c3ccc(-c4cccs4)s3)s2)cc1F | 99.5%
CCCSc1nc(N)nc2nc[nH]c12 | 97.5%
C[C@H]1[C@H](C)CC[C@]2(C(=O)O)CC[C@]3(C)C(=CC[C@@H]4[C@@]5(C)C/C(=C/c6cccnc6)[C@H](O)C(C)(C)[C@@H]5CC[C@]43C)[C@H]12 | 1.92% [100 µM] (active)
O=C1CC(c2ccccc2)Cc2nc3ccc(Br)cc3cc21 (stereo not drawn) | 41.2%
C1=C[C@H]2O[C@@H]1c1ccc3[nH]ccc3c12 | 106%
CCN(CC)c1ccc(/C=C/c2ccc3cc(C)ccc3[n+]2CC)cc1 | 16.2%
O=C(Nc1cc(F)cc2cccnc12)c1cnc(N2CCNCC2)cn1 | 89.1%
C=CCCC1(C)NC(=O)NC1=O (stereo not drawn) | 93.5%
CC(=O)Nc1ccc2nc3ccc(NC(C)=O)cc3[n+](-c3ccccc3)c2c1 | 102%
CCCCCN(CCCCC)CCCCCCCCN1CCCc2ccccc21 | 96.6%
O=C(O)c1cccc(CN2CCN(c3cc4c(cc3F)c(=O)c(C(=O)O)cn4C3CC3)CC2)c1O | 102%

— PubChem BioAssay (NCI)
